G9a inh = inhibitors of human histone lysine methyltransferase G9a. Q96KQ7. G9a H3K9 monomethylation, AlphaScreen, 2 h. Potency, µM (titrated, usually from 102 µM), hits mostly inhibitors. actives 8.8% (n = 350,000). AID 504332; also: nearly all actives have a fitted effect of over 75% in size
Target sequence (Q96KQ7 913-1193 limits assumed): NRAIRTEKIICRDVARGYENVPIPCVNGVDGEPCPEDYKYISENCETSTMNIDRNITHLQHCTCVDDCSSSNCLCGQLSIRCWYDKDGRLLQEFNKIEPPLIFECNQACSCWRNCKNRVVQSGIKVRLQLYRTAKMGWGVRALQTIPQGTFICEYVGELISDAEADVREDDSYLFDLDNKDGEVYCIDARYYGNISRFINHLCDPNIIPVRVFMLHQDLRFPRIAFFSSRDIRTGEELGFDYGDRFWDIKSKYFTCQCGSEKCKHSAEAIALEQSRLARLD
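Enzyme 20 nM + cpd, 15 min RT; add b-H3K9 pep 500 nM / SAM 20 uM; 2 h RT; anti-H3K9me1 Ab 0.5 ug/mL + SA donor / anti-rabbit acceptor beads 20 ug/mL each, 10 min; AlphaScreen read.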
BAZ2B inh = inhibitors of human BAZ2B bromodomain. Q9UIF8. AlphaScreen BAZ2B-H3K14Ac peptide displacement. Potency, µM (series often up to 114 µM), actives largely listed as inhibitors. actives 4.4% (n = 360,000); also: nearly all actives have a fitted effect of over 60% in size
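AlphaScreen displacement of biotin-H3(5-23)K14Ac peptide (50 nM final) from BAZ2B (50 nM final) in PBS pH 7.4, 0.01% Tween-20; complex preformed 30 min RT, then compounds (top 110 uM) 30 min RT, beads 20 min dark.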
HP1b chromo inh = blocks HP1-beta chromodomain binding to methylated histone tails. AlphaScreen HP1-beta / biotin-H3K9me3 peptide binding. Potency, µM (titrated, usually from 114 µM), usual class: inhibitors. actives 0.56% (n = 390,000). AID 540317; also: nearly all actives have a fitted effect of over 70% in size
Target sequence (P83916 whole entry, looked up): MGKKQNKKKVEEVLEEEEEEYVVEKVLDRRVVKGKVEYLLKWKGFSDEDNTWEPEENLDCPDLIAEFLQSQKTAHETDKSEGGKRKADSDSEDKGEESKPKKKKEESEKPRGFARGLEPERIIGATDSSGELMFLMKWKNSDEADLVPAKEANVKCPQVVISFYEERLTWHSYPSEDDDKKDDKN
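AlphaScreen: HP1-beta (50 nM) preformed 30 min with biotin-H3(1-18)K9me3 peptide (50 nM) in PBS pH 7.4, 0.01% Tween-20. Compound added for 30 min at RT, then streptavidin donor/nickel chelate acceptor beads (10 ug/mL) for 30 min.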
Sfp PPTase inh = inhibitors of Bacillus subtilis Sfp phosphopantetheinyl transferase; Q9F4F7; Biochemical Sfp PPTase activity, qHTS; Potency, µM, usual class: inhibitors; actives 3.5% (n = 310,000); AID 1490;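 also: the enzyme is Sfp with the accession as filed and its product quenches rhodamine fluorescence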
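Compounds were incubated with enzyme (final 15 nM) for 15 min at room temperature before substrate addition started the reaction. Fluorescence at 525 nm excitation, 598 nm emission was recorded immediately and after 30 minutes.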
TDP1 block = blocks human tyrosyl-DNA phosphodiesterase 1; AID 485290; Q9NUW8; actives 0.28% (n = 350,000); Potency, µM (series often up to 130 µM), hits mostly inhibitors; recombinant TDP1, AlphaScreen DNA substrate cleavage; also: nearly all actives have a fitted effect of over 40% in size
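Enzyme-compound mixtures sat 15 min at room temperature, followed by a 5 min reaction with 15 nM final substrate and 10 min with AlphaScreen beads. Recombinant human Tdp1 was used at 1 nM final.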
JMJD2A Tudor = blocks the human JMJD2A Tudor domain; AlphaScreen JMJD2A-Tudor / H3K4me3 peptide binding; Potency, µM (titrated, usually from 114 µM), hits mostly inhibitors; actives 4.4% (n = 390,000); also: nearly all actives have a fitted effect of over 50% in size
Numbers stand for hits; - = inactive; ? = inconclusive; . = no result given; ! = a repeat was not active; [ ] = dose if it differs, or a comment. Compounds with a hit are over-represented: about 12% of the library has one in this group of screens. Calls follow the shape of the dose curve; as a rule, active = well fitted curve in the direction sought with a large enough effect; inconclusive = small, poorly fitted or top-dose-only effect, or another doubt; inactive = no such curve, though single readings can be large; an effect the other way counts as inactive or inconclusive.

SMILES	G9a inh	BAZ2B inh	HP1b chromo inh	Sfp PPTase inh	TDP1 block	JMJD2A Tudor
CCN1CCS/C1=C/C=C/C1=[N+](CC)CCS1	50.1µM	-	-	-	-	?
COC(=O)C1=C(C)N(CCCC(=O)O)C(=O)NC1c1cc2c(cc1[N+](=O)[O-])OCO2 (stereo not given)	7.9µM	?	-	32µM	.	35µM
O=C(N/N=C/C=C\c1ccco1)c1ccccn1	35µM	56µM	?	20µM	.	79µM
COC(=O)c1cc(S(=O)(=O)NCc2ccc(F)cc2)cn1C	-	-	-	-	.	-
COC(=O)C1=C(C)N(c2cccc(OC)c2)C(=O)/C1=C\c1ccco1	?	17.8µM	39.8µM	-	-	44.7µM
CN(Cc1ccccc1)C1CC(=O)N(c2ccc(C(=O)O)cc2)C1=O (stereo not given)	3.5µM	-	-	-	-	-
COc1ccc(CCC(=O)Nc2cccc(Cl)c2)cc1	-	-	-	-	-	-
CN(C)C(=O)c1ccc(-c2cncnc2NCc2cccs2)cc1	.	.	.	50µM	28µM	.
Cc1ccc(NCN2C(=O)C3C4CCC(C4)C3C2=O)cc1 (stereo not given)	-	-	.	-	-	.
COC(=O)c1cc2oc3ccccc3c2n1CC(=O)Nc1ccc(Cl)cc1F	-	-	-	.	-	-
N[C@H](C(=O)O)c1ccc(C(=O)O)cc1	-	.	.	45µM!	?	.
CC(C)CC(NC(=O)c1ccc(Cl)cc1)C(=O)O (stereo not given)	-	-	-	-	-	-
COc1ccccc1N1CCN(C/C(C)=C/c2ccccc2)CC1	-[12.7 µM]	56.2µM	-	-	-	-
O=C(c1cc(-c2ccco2)nn1-c1cccc(Cl)c1)N1CCCCC1	3.2µM	?	?	8.9µM	-	25µM
CCN(CC)c1ccc(-c2n[nH]c(=S)n2-c2ccccc2)cc1	1.4µM	-	-	-	-	20µM
C/C=C(\C)CN1CCN(c2ccccc2)CC1	50.1µM	?	-	-	-	-
CN=c1scc(C)n1/N=C/c1ccc(O)cc1	?	?	-	-	-	-
CCOC(=O)Cc1csc(NC(=O)CCC(=O)O)n1	.	-	-	-	-	-
C/C(=N\Nc1nccnc1Cl)c1ccc(F)cc1	-[0.501 µM]	-	-	22.4µM	-	-
N#Cc1nc(Nc2ccc(F)cc2)nc(NC2CCCC2)n1	.	.	.	.	-	-
O=C(Nc1ccc(NC(=O)c2ccco2)cc1)c1cnccn1	-	-	-	-	-	-
CC(=O)OCON[N+]([O-])=NC(C)C	.	.	-	-	-	?
Cn1c(CNC(=O)CNC(=O)c2ccc(C(C)(C)C)cc2)cc(=O)n(C)c1=O	-	-	-	-	-	-
CCn1c(=O)cc(C(F)(F)F)[nH]c1=S	25µM	-	-	79µM	-	-
C/C(Sc1nnc(Cc2ccccc2)o1)=C(\O)c1ccccc1	.	.	-	.	.	-
SMILES	G9a inh	BAZ2B inh	HP1b chromo inh	Sfp PPTase inh	TDP1 block	JMJD2A Tudor
C(=C\c1ccccc1)/CSc1ccccn1	-	-	-	-	.	-
COc1ccccc1CNC(=O)CCCC(=O)n1nc(C)c2ccccc21	-	-	-	-	-	-
CCOC(=O)c1sc(-c2ccccc2)cc1N	-	-	-	-	-	-
COc1ccc(NS(=O)(=O)c2ccc3[nH]c4c(c3c2)CCCCCC4)cc1	-	-	-	.	-	-
Cc1cccc(/C=N\NC(=O)c2csnn2)c1	-[0.501 µM]	?	-	40µM	-	79µM
CSc1ccc(S(=O)(=O)N2CCC(C(=O)N3CCc4ccccc4C3)CC2)cc1	40µM	-	-	-	-	-
COc1cc(/C=C2/C(=N)N3C(=NC2=O)SN=C3S(C)(=O)=O)ccc1OS(=O)(=O)c1ccc(C)cc1	?	?	-	-	-	56.2µM
Cc1c(NC(=O)c2cccc3c(Cl)cccc23)cccc1-c1nc2ccccc2o1	-	-	-	.	-	-
Cc1cccc(N2CC(c3nc4ccccc4[nH]3)CC2=O)c1 (stereo not given)	-	-	-	-	-	-
CCOc1cc(C2C(C#N)=C(N)Oc3cc(N)ccc32)ccc1O (stereo not given)	.	-	-	-	.	-
COc1ccc(-n2c3c(cc(-c4nc(-c5ccc(C)cc5)cs4)c2=O)C(=O)CC(C)(C)C3)cc1	-	-	-	.	-	-
CC1=CC(C)(C)N(S(=O)(=O)c2ccc(C)cc2)c2ccc(C)cc21	-	-	-	-	-	-
O=C1NC(=S)SC1=Cc1ccc(Cl)cc1	.	.	-	.	.	?
CC(=O)N=c1c(C#N)cc2c(=O)n3ccccc3nc2n1CCCOC(C)C	.	-	-	89µM	-	-
CC(C)[C@H](NC(=O)N1CCn2c1nc1ccccc12)C(=O)NCc1ccccc1Cl	-	-	-	-	-	-
CS(=O)(=O)Nc1cccc(C2=NN(S(=O)(=O)c3ccccc3)C(c3ccco3)C2)c1 (stereo not given)	50.1µM	-	?	56.2µM	-	?
CC1CCCN(CCCNC(=O)c2ccc3c(c2)N(Cc2ccc(Cl)cc2)C(=O)c2ccccc2S3(=O)=O)C1 (stereo not given)	?	?	-	.	-	?
C[C@H](CO)N1C[C@H](C)[C@@H](CN(C)C)Oc2c(NS(=O)(=O)c3ccc(F)cc3)cccc2C1=O	.	.	-	.	-	-
Cc1ccc2[nH]c(=O)c(Cc3ccccc3)c(O)c2c1	8.9µM	?	-	?	-	-[11.4 µM]
Cc1ccc(C(=O)NC(=S)NNC(=O)CCN2CCOCC2)cc1	8.9µM	56µM	-	-	-	-
COc1ccc(S(=O)(=O)NCc2ccc(C(=O)N3CCc4ccccc4C3)cc2)cc1	-	-	?	-	-	-
O=C(NCCCN1CCOCC1)c1ccc2c(=O)n(Cc3ccccc3)c(=S)[nH]c2c1	50.1µM	-	-	-	-	-
Cc1cccn2cc(COc3ccc(-c4ccccc4)cc3)nc12	-	?	-	35.5µM	-	-
S=c1[nH]nc(COc2ccccc2)n1Cc1ccccc1	3.55µM	-	-	-	-	89.1µM
CC(C)Cn1c(/C=C/c2ccco2)nc2ccccc21	7.9µM	-	-	35µM	-	-
COc1ccc(/C=C2\SC(=S)N(CCC(=O)N(CCO)c3ccccc3)C2=O)cc1OC	-[2.33 µM]	-	-	-	.	-
CN(Cc1cnccn1)Cc1ccccc1OCC(O)CN1CCc2ccccc2C1 (stereo not given)	.	?	-	-	-	-
COc1ccc(C2=C(Nc3ccc(C)cc3)c3ccccc3C2=O)cc1	-	?	-	-	-	?
O=C(O)c1ccccc1/C=N/NC(=O)c1cc(-c2ccco2)nc2ccccc12	14.1µM	20µM	?	10µM	.	50.1µM

Screening data: PubChem BioAssay, National Center for Advancing Translational Sciences (NCATS)
